40 molecules from PubChem BioAssay can be followed below.

The structures appear in SMILES notation. The source made the active and inactive calls.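 The calls were made as follows, unless noted: active = hit in primary screen, with calcium signal over 5 SD above buffer well mean in both duplicates; inactive = the rest.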

In the first experiment the test system is TRPC4 (mouse), co-expressed with 5HT1a in HEK293. Kind of experiment: enhancement of serotonin-evoked TRPC4 response – cell-based, second counter screen, HEK293 TRPC4/5HT1a, Fluo-4, counter-screen for TRPC4 potentiator project, confirmation (AID 434979;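 active = signal rise over 3 SD above mean of control wells given weak agonist, in both repeats and first screen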). The note with it: Fluo-4 calcium flux, at 10 µM, serotonin added at its EC20 dose; active compounds read high. On the technique in general: A counterscreen serves to expose hits that act by an unwanted route or on another target.
`CCc1cc2c(SCC(=O)N(C)C3CCS(=O)(=O)C3)ncnc2s1` (configuration not stated): the potentiation was 42.5% (active). Take `OC(CNCC1CCCO1)Cn1c2ccc(Br)cc2c2cc(Br)ccc21` (configuration not stated): the potentiation is 45.1% (active).

Take `CCN1CCN(c2ccc(S(=O)(=O)N3CCCCC3)cc2NC(=O)c2cccc(F)c2)CC1`: the potentiation was 18.4% (active). `COC(=O)/C=C1\SC(=NC(=O)c2cccc(Cl)c2)NC1=O`: the outcome was inactive. Regarding `CCCc1ccc(OCc2ccc(C(=O)N3CCCC3)o2)cc1`, the potentiation was 31.2% (active).

As to `Cc1ccc(-c2csc3ncnc(NCCN4CCOCC4)c23)cc1`, the result was inactive. As to `Cn1c(=O)n(CCCO)c(=O)c2c1nc1n2CCCN1Cc1ccccc1`, the result was inactive. Take `O=C(NC1CC1)c1ccc2c(c1)N(Cc1ccc(Cl)cc1)CCS2`: the outcome was inactive. Turning to `O=C(COc1ccccc1-c1ccccc1)NCc1ccco1`, the outcome was inactive. In the case of `CCOc1ccc2nc(NCCNC(=O)C3CC3)c(C)cc2c1`, the outcome was inactive.

System in a further experiment: not listed separately
Kind of experiment: nonspecific calcium rise without TRPC4 – cell-based, HEK293 mu-opioid receptor line, counter-screen for TRPC4 activator project, confirmation (AID 449723).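 Also: counter screen cells carry the mu-opioid receptor alone and lack TRPC4.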 The settings on record: HEK293 mu-opioid cells, Fluo-4 calcium fluorescence, at 10 µM; active compounds read high.
As for `Cc1cc(N2CCCCC2)nc(NCc2ccccc2)n1`, the activation is 29.5% (active). Turning to `COCCNC(=O)/C(C#N)=C/c1cc(C(C)C)c(OC)cc1C`, the result was inactive. Same read-out and setting: the result for `CCN1CCN(c2ccc(S(=O)(=O)N3CCCCC3)cc2NC(=O)COc2cc(C)ccc2Cl)CC1` reads “inactive”; that for `FC(F)(F)COc1nc(N2CCCCC2)nc(N2CCNCC2)n1`, “inactive”. Regarding `CCSc1nnc([C@H](Cc2c[nH]c3ccccc23)NC(=O)OC(C)(C)C)o1`, the outcome was inactive. `COc1ccc(/C=C(\C#N)C(=O)N2CCOCC2)cc1Br`: the outcome was inactive. On the same count and under the same terms, the result for `N#Cc1ccc(OCC(O)CN2CCN(c3ncc(C(F)(F)F)cc3Cl)CC2)cc1` (configuration not stated) reads “inactive”.

For the molecule `CCCC1=C(C(=O)OCC)C(c2cc(Cl)cc(OC)c2OCC(=O)OCC)NC(=O)N1` (configuration not stated), the outcome was inactive.

As for `CCCCCc1ccc(OCCCC[n+]2ccccc2)c(CCCCC)c1`, the outcome was inactive.

`CC(C)(C)c1ccccc1OCCCCCn1ccnc1`: the result was inactive. With `CCOC(=O)COc1cc(-n2c(=S)[nH]c3ccccc3c2=O)c(Cl)cc1Cl`, the outcome was inactive.

Consider `CCCCc1nc(N2CCOCC2)c(C#N)c2c1CCCC2`, for which the result was inactive. `CCN1CCN(c2ccc(NC(=O)CCc3c(C)nc4c(-c5ccc(F)cc5)c(C)nn4c3C)cc2)CC1`: the result was inactive. Take `CCOc1cc(/C=C(\C#N)C(=O)Nc2cccc(C(=O)O)c2)cc(Br)c1OC(=O)c1ccc(OC)cc1`: the outcome was inactive.

With `COc1ccc(Cl)c2sc(N(CCN(C)C)C(=O)c3ccc4c(c3)OCCO4)nc12`, the outcome was inactive. On the same count and under the same terms, the result for `CCCCN1C(=O)C(=O)N(CC(=O)Nc2cc(OCC)c(N3CCOCC3)cc2OCC)C1=O` reads “inactive”. Same read-out and setting: the result for `CN(C)CCOc1ccc2ccccc2c1` reads “inactive”. In the case of `CCCn1c(NCc2cc(OC)ccc2OC)nc2ccccc21`, the outcome was inactive. Still for that read-out and setting: the result for `COC(=O)c1ccc(NC(=O)CCN2CCN(Cc3ccccc3)CC2)cc1` reads “inactive”. On to `Cn1c(=O)c2c(nc(SCCN3CCCCC3)n2Cc2ccccc2)n(C)c1=O`, for which the outcome was inactive. Consider `O=C(NCc1ccccc1Cl)/C(=C\c1cccnc1)NC(=O)c1ccccc1`, for which the result was inactive.

With `COC(=O)[C@@]12CCCN1[C@H](c1ccc(-c3ccc(OC)cc3)cc1)[C@@H]1C(=O)N(C)C(=O)[C@@H]12`, the outcome was inactive.

Take `COc1ccc(-c2cc(C(F)(F)F)nc(N3CCN(C)CC3)n2)cc1`: the outcome was inactive. For `CCOc1ccc(NS(=O)(=O)c2ccc(NC(=S)NC(=O)CC(C)C)cc2)cc1`, the result was inactive. Regarding `CCCN(CCC)CCCNC(=O)c1cc2c(=O)n(C)c3ccccc3c2n1C`, the result was inactive.

With `COc1ccc(CNCC(O)(c2ccccc2)c2ccccc2)cc1OC`, the result was inactive. The same measure, in the same setting: the result for `CCOc1cc2[nH]c(=S)n(C3CC3)c(=O)c2cc1OCC` reads “inactive”; that for `CCOC(=O)c1c(C(F)(F)C(F)(F)C(F)(F)C(F)(F)F)n[nH]c1C`, “inactive”.

As for `Cn1c(=O)cc(OCCCC(=O)NCCCN2CCN(Cc3ccccc3)CC2)c2ccccc21`, the result was inactive. Same read-out and setting: the result for `CC(=O)C1=C(O)C(=O)N(Cc2ccco2)C1c1ccc2c(c1)OCO2` (configuration not stated) reads “inactive”; that for `CCc1cc2c(SCC(=O)N(C)C3CCS(=O)(=O)C3)ncnc2s1` (configuration not stated), “inactive”; that for `OC(CNCC1CCCO1)Cn1c2ccc(Br)cc2c2cc(Br)ccc21` (configuration not stated), “inactive”. On the same count and under the same terms, the result for `CCN1CCN(c2ccc(S(=O)(=O)N3CCCCC3)cc2NC(=O)c2cccc(F)c2)CC1` reads “inactive”; that for `COC(=O)/C=C1\SC(=NC(=O)c2cccc(Cl)c2)NC1=O`, “inactive”; that for `CCCc1ccc(OCc2ccc(C(=O)N3CCCC3)o2)cc1`, “inactive”. The same measure, in the same setting: the result for `Cc1ccc(-c2csc3ncnc(NCCN4CCOCC4)c23)cc1` reads “inactive”; that for `Cn1c(=O)n(CCCO)c(=O)c2c1nc1n2CCCN1Cc1ccccc1`, “inactive”.
